Test results as given in PubChem BioAssay AID1159580 (chemical genetic matrix, 2015).
About 2,000 (36%) of roughly 5,500 compounds were called active. Inconclusive results (about 18%) are left out. No stated cut-off is given here; in the data, active means normalized growth mostly below about 0.91 (no sharp cut-off); inconclusive means no clear call, values can overlap the other calls; inactive means mostly above about 0.92. This is one part of the list.

Assay: chemical genetic growth profiling, strain panel (AID 1159580);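 further: tested at 20 µM; growth read once vehicle control cultures reached saturation at 30 °C; 1 = growth at the plate median or of vehicle wells; lower values mean less growth of the strain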
Conditions: growth OD

Measured: normalized growth

Oc1cc(O)cc(/C=C/c2ccccc2)c1
active: S. cerevisiae deletion strains, locus YLR418C, strain cdc73, hits give low values 0.797
inactive: S. cerevisiae deletion strains, locus YBR021W, strain FUR4, hits give low values 1.1 | S. cerevisiae deletion strains, locus YBR229C, strain ROT2, hits give low values 1 | S. cerevisiae deletion strains, locus YCL029C, strain bik1, hits give low values 0.973 | S. cerevisiae deletion strains, locus YDL035C, strain GPR1, hits give low values 1.01 | S. cerevisiae deletion strains, locus YDL074C, strain BRE1, hits give low values 0.983 | S. cerevisiae deletion strains, locus YDL101C, strain DUN1, hits give low values 0.978 | S. cerevisiae deletion strains, locus YDL185W, strain tfp1, hits give low values 0.959 | S. cerevisiae deletion strains, locus YDL192W, strain arf1, hits give low values 0.977 | S. cerevisiae deletion strains, locus YDR101C, strain arx1, hits give low values 1.04 | S. cerevisiae deletion strains, locus YDR150W, strain NUM1, hits give low values 0.998 | S. cerevisiae deletion strains, locus YDR162C, strain NBP2, hits give low values 0.996 | S. cerevisiae deletion strains, locus YDR318W, strain mcm21, hits give low values 0.965 | S. cerevisiae deletion strains, locus YDR388W, hits give low values 0.987 | S. cerevisiae deletion strains, locus YDR502C, strain sam2, hits give low values 0.962 | S. cerevisiae deletion strains, locus YEL061C, strain CIN8, hits give low values 1 | S. cerevisiae deletion strains, locus YER110C, hits give low values 0.977 | S. cerevisiae deletion strains, locus YER155C, strain BEM2, hits give low values 0.995 | S. cerevisiae deletion strains, locus YER167W, strain BCK2, hits give low values 1.01 | S. cerevisiae deletion strains, locus YGL078C, strain dbp3, hits give low values 0.953 | S. cerevisiae deletion strains, locus YGL086W, strain mad1, hits give low values 0.995 | S. cerevisiae deletion strains, locus YGL248W, strain PDE1, hits give low values 0.957 | S. cerevisiae deletion strains, locus YGR135W, strain pre9, hits give low values 0.921 | S. cerevisiae deletion strains, locus YGR252W, strain gcn5, hits give low values 0.88 | S. cerevisiae deletion strains, locus YHR030C, strain SLT2, hits give low values 1 | S. cerevisiae deletion strains, locus YHR079C, strain IRE1 (second series), hits give low values 0.976 | S. cerevisiae deletion strains, locus YHR094C, strain hxt1, hits give low values 0.987 | S. cerevisiae deletion strains, locus YHR129C, strain ARP1, hits give low values 0.99 | S. cerevisiae deletion strains, locus YHR200W, strain rpn10, hits give low values 0.981 | S. cerevisiae deletion strains, locus YIL066C, strain RNR3, hits give low values 1.01 | S. cerevisiae deletion strains, locus YIL073C, strain SPO22, hits give low values 0.963 | S. cerevisiae deletion strains, locus YIL125W, strain kgd1, hits give low values 1.01 | S. cerevisiae deletion strains, locus YIR030C, strain dcg1, hits give low values 0.983 | S. cerevisiae deletion strains, locus YJL095W, strain BCK1, hits give low values 0.961 | S. cerevisiae deletion strains, locus YJL134W, strain LCB3, hits give low values 1.01 | S. cerevisiae deletion strains, locus YJL168C, strain set2, hits give low values 0.974 | S. cerevisiae deletion strains, locus YJL187C, strain SWE1 (second series), hits give low values 0.966 | S. cerevisiae deletion strains, locus YJR043C, strain POL32, hits give low values 1.03 | S. cerevisiae deletion strains, locus YKL009W, strain mrt4, hits give low values 0.964 | S. cerevisiae deletion strains, locus YKL068W, hits give low values 0.994 | S. cerevisiae deletion strains, locus YKL085W, strain MDH1 (second series), hits give low values 0.994 | S. cerevisiae deletion strains, locus YKL085W, strain MDH1, hits give low values 0.994 | S. cerevisiae deletion strains, locus YKR001C, strain vps1, hits give low values 0.987 | S. cerevisiae deletion strains, locus YLR039C, strain RIC1, hits give low values 1.03 | S. cerevisiae deletion strains, locus YLR058C, strain SHM2, hits give low values 0.996 | S. cerevisiae deletion strains, locus YLR102C, strain apc9, hits give low values 0.992 | S. cerevisiae deletion strains, locus YLR262C, strain YPT6, hits give low values 1.02 | S. cerevisiae deletion strains, locus YLR268W, strain sec22, hits give low values 1.02 | S. cerevisiae deletion strains, locus YLR330W, strain CHS5, hits give low values 0.993 | S. cerevisiae deletion strains, locus YLR342W, strain FKS1 (second series), hits give low values 1.07 | S. cerevisiae deletion strains, locus YLR371W, strain rom2, hits give low values 0.933 | S. cerevisiae deletion strains, locus YML016C, strain PPZ1, hits give low values 0.998 | S. cerevisiae deletion strains, locus YML032C, strain rad52, hits give low values 0.993 | S. cerevisiae deletion strains, locus YML124C, strain tub3, hits give low values 0.982 | S. cerevisiae deletion strains, locus YMR078C, strain ctf18, hits give low values 0.984 | S. cerevisiae deletion strains, locus YMR223W, strain ubp8, hits give low values 0.977 | S. cerevisiae deletion strains, locus YMR307W, strain GAS1, hits give low values 1 | S. cerevisiae deletion strains, locus YNL067W, strain RPL9B, hits give low values 0.968 | S. cerevisiae deletion strains, locus YNL128W, strain TEP1, hits give low values 0.977 | S. cerevisiae deletion strains, locus YNL153C, strain GIM3, hits give low values 0.96 | S. cerevisiae deletion strains, locus YNL233W, strain BNI4, hits give low values 0.981 | S. cerevisiae deletion strains, locus YNL250W, strain rad50, hits give low values 0.935 | S. cerevisiae deletion strains, locus YNL271C, strain bni1, hits give low values 0.984 | S. cerevisiae deletion strains, locus YNL298W, strain CLA4, hits give low values 1.02 | S. cerevisiae deletion strains, locus YNL307C, strain MCK1, hits give low values 0.991 | S. cerevisiae deletion strains, locus YNR052C, strain pop2, hits give low values 0.977 | S. cerevisiae deletion strains, locus YOL006C, strain TOP1, hits give low values 1.15 | S. cerevisiae deletion strains, locus YOL012C, strain htz1 1.16 | S. cerevisiae deletion strains, locus YOL147C, strain pex11, hits give low values 0.977 | S. cerevisiae deletion strains, locus YOR061W, strain CKA2, hits give low values 1.01 | S. cerevisiae deletion strains, locus YOR069W, strain VPS5, hits give low values 0.989 | S. cerevisiae deletion strains, locus YOR136W, strain idh2, hits give low values 0.984 | S. cerevisiae deletion strains, locus YOR144C, strain elg1, hits give low values 0.999 | S. cerevisiae deletion strains, locus YOR184W, strain ser1, hits give low values 1.05 | S. cerevisiae deletion strains, locus YOR316C, strain cot1, hits give low values 0.984 | S. cerevisiae deletion strains, locus YPL241C, strain CIN2, hits give low values 1 | S. cerevisiae deletion strains, locus YPR119W, strain clb2, hits give low values 0.978 | S. cerevisiae deletion strains, locus YPR141C, strain kar3, hits give low values 0.969 | S. cerevisiae deletion strains, locus YPR163C, strain tif3, hits give low values 0.99 | S. cerevisiae deletion strains, locus YPR167C, strain met16, hits give low values 0.957 | S. cerevisiae deletion strains, strain wtn01, hits give low values 1 | S. cerevisiae strains, strain wild type, hits give low values 1.01
